Measurements from PubChem BioAssay (NCATS).
Records with an inconclusive call do not appear. Activity calls are given as the source filed them. Calls come from the whole dose curve; as a rule, active = well fitted curve in the direction sought with a large enough effect; inconclusive = small, poorly fitted or top-dose-only effect, or another doubt; inactive = no such curve, though single readings can be large; an effect the other way counts as inactive or inconclusive. Residues, ends and D or L forms follow the SMILES beside them. *: point of attachment. Cbz = O=C(OCc1ccccc1)*

Key:
[1] = Quantitative High-Throughput drug screen in 47 multiple myeloma cell lines against the NCATS MIPE library collection: KHM11_PLB cell viability assay (AID 1918962); note: nearly all actives have a fitted effect of over 35% in size
How it was run: (§1)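 Myeloma cells (500 per well) were exposed to MIPE 4.0 compounds by pin transfer and incubated 48 hours at 37C, 5% CO2. Viability was read as ATP by CellTiter-Glo luminescence, normalised to DMSO (100%) and media-only (0%) wells.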

[2] = Quantitative High-Throughput drug screen in 47 multiple myeloma cell lines against the NCATS MIPE library collection: JIM3_ECACC cell viability assay (AID 1918963; note: nearly all actives have a fitted effect of over 35% in size)
How it was run: as §1

[3] = Quantitative High-Throughput drug screen in 47 multiple myeloma cell lines against the NCATS MIPE library collection: JIM1_ECACC cell viability assay (AID 1918964)
How it was run: (§2)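 We plated 500 myeloma cells per well, pinned in MIPE 4.0 compounds, and incubated for 48 hours at 37C. ATP was then quantified with CellTiter-Glo, with DMSO and media-only wells defining 100% and 0%.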

[4] = Quantitative High-Throughput drug screen in 47 multiple myeloma cell lines against the NCATS MIPE library collection: INA6_PLB cell viability assay (AID 1918965; note: nearly all actives have a fitted effect of over 55% in size)
How it was run: (§3)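 CellTiter-Glo ATP luminescence gave viability after 48 h compound treatment at 37C of 500 multiple myeloma cells per well. Normalisation used DMSO-only wells as 100% and media-only wells as 0% viability; primary qHTS of approved and investigational drugs.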

[5] = Quantitative High-Throughput drug screen in 47 multiple myeloma cell lines against the NCATS MIPE library collection: JJN3_DSMZ cell viability assay (AID 1918966; note: nearly all actives have a fitted effect of over 50% in size)
How it was run: as §2

[6] = Quantitative High-Throughput drug screen in 47 multiple myeloma cell lines against the NCATS MIPE library collection: H1112_PLB cell viability assay (AID 1918967; note: nearly all actives have a fitted effect of over 30% in size)
How it was run: as §2

[7] = Quantitative High-Throughput drug screen in 47 multiple myeloma cell lines against the NCATS MIPE library collection: Karpas25_ECACC cell viability assay (AID 1918968; note: nearly all actives have a fitted effect of over 35% in size)
How it was run: as §2

[8] = Quantitative High-Throughput drug screen in 47 multiple myeloma cell lines against the NCATS MIPE library collection: KMS12BM_JCRB cell viability assay (AID 1918971); note: nearly all actives have a fitted effect of over 35% in size
How it was run: (§4)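 Myeloma cell lines, 500 cells per well, exposed to MIPE 4.0 library compounds for 48 h at 37C, 5% CO2. Viability from ATP by CellTiter-Glo luminescence; normalised to DMSO (100%) and media-only (0%) wells.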

[9] = Quantitative High-Throughput drug screen in 47 multiple myeloma cell lines against the NCATS MIPE library collection: KMS20_JCRB cell viability assay (AID 1918973); note: nearly all actives have a fitted effect of over 45% in size
How it was run: as §2

[10] = Quantitative High-Throughput drug screen in 47 multiple myeloma cell lines against the NCATS MIPE library collection: KMS26_JCRB cell viability assay (AID 1918975); note: nearly all actives have a fitted effect of over 45% in size
How it was run: as §4

[11] = Quantitative High-Throughput drug screen in 47 multiple myeloma cell lines against the NCATS MIPE library collection: MOLP8_DSMZ cell viability assay (AID 1918977); note: nearly all actives have a fitted effect of over 45% in size
How it was run: (§5)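 ATP-based CellTiter-Glo luminescence after 48 h drug exposure (37 °C, 5% CO2) of 500 myeloma cells per well. DMSO-only wells set 100% viability, media-only wells 0%; MIPE 4.0 library added by pin tool.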

[12] = Quantitative High-Throughput drug screen in 47 multiple myeloma cell lines against the NCATS MIPE library collection: NCIH929_DSMZ cell viability assay (AID 1918978); note: nearly all actives have a fitted effect of over 35% in size
How it was run: as §5

[13] = Quantitative High-Throughput drug screen in 47 multiple myeloma cell lines against the NCATS MIPE library collection: OCIMY1_PLB cell viability assay (AID 1918979); note: nearly all actives have a fitted effect of over 35% in size
How it was run: as §5

[14] = Quantitative High-Throughput drug screen in 47 multiple myeloma cell lines against the NCATS MIPE library collection: MM1S_ATCC cell viability assay (AID 1918980); note: nearly all actives have a fitted effect of over 45% in size
How it was run: as §5

[15] = Quantitative High-Throughput drug screen in 47 multiple myeloma cell lines against the NCATS MIPE library collection: KMS12PE_JCRB cell viability assay (AID 1918972); note: nearly all actives have a fitted effect of over 30% in size
How it was run: as §3

[16] = Quantitative High-Throughput drug screen in 47 multiple myeloma cell lines against the NCATS MIPE library collection: MMM1_PLB cell viability assay (AID 1918976); note: nearly all actives have a fitted effect of over 35% in size
How it was run: as §5

[17] = Quantitative High-Throughput drug screen in 47 multiple myeloma cell lines against the NCATS MIPE library collection: MM1R_ATCC cell viability assay (AID 1918981); note: nearly all actives have a fitted effect of over 35% in size
How it was run: as §5

[18] = Quantitative High-Throughput drug screen in 47 multiple myeloma cell lines against the NCATS MIPE library collection: KMS27_JCRB cell viability assay (AID 1918970); conditions: KMS27 myeloma cells, CellTiter-Glo ATP viability, 48 h; viability (% of DMSO): at 45.8 µM (top of the series); note: nearly all actives have a fitted effect of over 30% in size
How it was run: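 Luminescent ATP read-out (CellTiter-Glo, 5 min at room temperature) after 48 h compound exposure of 500 KMS27_JCRB cells per well; DMSO wells define full viability and media-only wells zero.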

[19] = Quantitative High-Throughput drug screen in 47 multiple myeloma cell lines against the NCATS MIPE library collection: KMS21BM_JCRB cell viability assay (AID 1918974); conditions: ATP luminescence, 48 h; viability: at 45.8 µM (top of the series)
How it was run: as §2
Potency is the fitted concentration of half-maximal effect.

O=C(C=CC#Cc1cccc(NS(=O)(=O)c2ccccc2)c1)NO
active: Potency [1] 2350 nM | Potency [2] 5260 nM | Potency [3] 1320 nM | Potency [4] 743 nM | Potency [5] 2350 nM | Potency [6] 2960 nM | Potency [7] 833 nM | Potency [8] 1480 nM | Potency [9] 2350 nM | Potency [10] 3320 nM | Potency [11] 935 nM | Potency [12] 1180 nM | Potency [13] 2960 nM | Potency [14] 1870 nM

COc1cc(C)c(Sc2cnc(NC(=O)c3ccc(CNC(C)C(C)(C)C)cc3)s2)cc1C(=O)N1CCN(C(C)=O)CC1 (stereo unspecified)
active: Potency [1] 14800 nM | Potency [2] 3720 nM | Potency [3] 1480 nM | Potency [4] 14800 nM | Potency [5] 10500 nM | Potency [6] 5900 nM | Potency [7] 4690 nM | Potency [8] 16600 nM | Potency [15] 5260 nM | Potency [9] 3720 nM | Potency [10] 16600 nM | Potency [16] 7430 nM | Potency [11] 8330 nM | Potency [13] 14800 nM | Potency [14] 4180 nM | Potency [17] 5900 nM

C[C@H](NCc1ccc2c(c1)nc(NC(=O)c1ccc(-c3cn[nH]c3)s1)n2CCc1ccccc1)C(C)(C)C
active: Potency [1] 590 nM | Potency [2] 1480 nM | Potency [3] 418 nM | Potency [4] 833 nM | Potency [5] 1180 nM | Potency [6] 1660 nM | Potency [7] 1480 nM | Potency [8] 2350 nM | Potency [15] 743 nM | Potency [9] 935 nM | Potency [16] 2350 nM | Potency [11] 590 nM | Potency [12] 1050 nM | Potency [13] 1870 nM | Potency [14] 1660 nM

CC(C)C[C@@H](C=O)NC(=O)[C@H](CC(C)C)NC(=O)[C@H](CC(C)C)NC(=O)OCc1ccccc1 (Cbz-Leu-Leu-Leu-aldehyde)
active: Potency [1] 187 nM | Potency [2] 526 nM | Potency [3] 209 nM | Potency [4] 148 nM | Potency [5] 469 nM | Potency [6] 264 nM | Potency [7] 235 nM | Potency [18] 166 nM | Potency [8] 469 nM | Potency [15] 105 nM | Potency [9] 526 nM | Potency [10] 590 nM | Potency [16] 2350 nM | Potency [11] 469 nM | Potency [12] 118 nM | Potency [13] 332 nM | Potency [14] 166 nM | Potency [17] 332 nM

Cc1cnc(NC(=O)Nc2cc(Br)c(C)cc2OC[C@@H]2CNCCO2)cn1
active: Potency [1] 20900 nM | Potency [2] 935 nM | Potency [3] 1050 nM | Potency [4] 469 nM | Potency [5] 18700 nM | Potency [6] 5900 nM | Potency [7] 16600 nM | Potency [8] 9350 nM | Potency [15] 833 nM | Potency [9] 5260 nM | Potency [10] 16600 nM | Potency [16] 18700 nM | Potency [11] 4690 nM | Potency [12] 7430 nM | Potency [14] 662 nM

COc1cc2c(Nc3ccc(Cl)c(Cl)c3F)ncnc2cc1OCC1C[C@@H]2CN(C)C[C@H]2C1
active: Potency [1] 5900 nM | Potency [2] 4180 nM | Potency [3] 14800 nM | Potency [4] 1480 nM | Potency [5] 1320 nM | Potency [6] 2350 nM | Potency [7] 2350 nM | Potency [18] 5900 nM | Potency [8] 5260 nM | Potency [9] 1870 nM | Potency [16] 23500 nM | Potency [12] 2090 nM | Potency [14] 16600 nM | Potency [17] 16600 nM

CN(C)c1ccc(C(=O)NCCCCCCC(=O)NO)cc1
active: Potency [1] 1660 nM | Potency [2] 2960 nM | Potency [3] 93.5 nM | Potency [4] 166 nM | Potency [5] 1050 nM | Potency [6] 1870 nM | Potency [7] 469 nM | Potency [18] 66.2 nM | Potency [8] 235 nM | Potency [15] 93.5 nM | Potency [19] 41.8 nM | Potency [10] 2960 nM | Potency [11] 743 nM | Potency [12] 833 nM | Potency [13] 1870 nM | Potency [14] 833 nM | Potency [17] 590 nM

C=CC(=O)Nc1ccc2ncnc(Nc3ccc(OCc4cccc(F)c4)c(Cl)c3)c2c1
active: Potency [1] 6620 nM | Potency [2] 743 nM | Potency [3] 41.8 nM | Potency [4] 662 nM | Potency [5] 18700 nM | Potency [6] 1050 nM | Potency [7] 1870 nM | viability (% of DMSO) [18] 70.4% | Potency [8] 418 nM | Potency [15] 74.3 nM | Potency [10] 9350 nM | Potency [16] 18700 nM | Potency [11] 6620 nM | Potency [12] 4180 nM | Potency [13] 14800 nM | Potency [14] 1660 nM | Potency [17] 8330 nM

C=CC(=O)N1CCc2ccc(-n3c(=O)ccc4cnc5ccc(-c6cnn(C)c6)cc5c43)cc21
active: Potency [1] 526 nM | Potency [2] 2960 nM | Potency [3] 1870 nM | Potency [4] 235 nM | Potency [5] 1050 nM | Potency [6] 1050 nM | Potency [7] 590 nM | Potency [18] 2960 nM | Potency [8] 4690 nM | Potency [15] 2960 nM | Potency [9] 833 nM | Potency [10] 1320 nM | Potency [11] 590 nM | Potency [12] 1660 nM | Potency [13] 1870 nM | Potency [14] 2640 nM | Potency [17] 2350 nM

CC(=O)[C@]1(O)Cc2c(O)c3c(c(O)c2[C@@H](O[C@H]2C[C@H](N)[C@@H](O)[C@H](C)O2)C1)C(=O)c1ccccc1C3=O
active: Potency [1] 296 nM | Potency [2] 264 nM | Potency [3] 1180 nM | Potency [4] 93.5 nM | Potency [5] 209 nM | Potency [6] 187 nM | Potency [7] 148 nM | Potency [18] 1180 nM | Potency [8] 235 nM | Potency [15] 2090 nM | Potency [9] 105 nM | Potency [10] 264 nM | Potency [16] 148 nM | Potency [11] 132 nM | Potency [12] 166 nM | Potency [13] 743 nM | Potency [14] 16.6 nM | Potency [17] 52.6 nM
